# In PubChem BioAssay AID2284379 (EPA ToxCast):
# Results filed as inconclusive are left out. Calls of active or inactive are those of the source. How the source made its calls: active means hit-call score of the fitted dose curve at least 0.9, where 1 is the maximum; inconclusive means response in the unintended direction; inactive means score below 0.9.
# Assay: ATG_M_32_EcoTox2: Attagene TRANS-FACTORIAL EcoTox-2 HepG2 Assay for M32 Transcription Factor (Internal Marker)
# Method: ATG_EcoTox2 is a cell-based, multiplexed assay created by modifying the existing Attagene TRANS-FACTORIAL system to include a panel of nuclear receptors from some or all the following species: human (Homo sapiens), african clawed frog (Xenopus laevis), rainbow trout (Oncorhynchus mykiss), japanese medaka (Oryzias latipes), and zebrafish (Danio rerio). The ECOTOX2-FACTORIAL format uses HepG2, a human liver cell line, with measurements taken at 24 hours after chemical dosing in a 24-well plate. ATG_M_32_EcoTox2 is one of 29 assay components calculated in the ATG_EcoTox2 assay. It is designed to make measurements of mRNA induction, a form of inducible reporter, as detected with fluorescence intensity signals by Reverse transcription polymerase chain reaction (RT-PCR) and Capillary electrophoresis technology.The assay endpoint ATG_M_32_EcoTox2 was analyzed in the positive analysis fitting direction relative to DMSO as the negative control and baseline of activity. Using a type of inducible reporter, measures of mRNA for gain-of-signal activity can be used to understand the background control at the transcription factor-level as they relate to the gene. Furthermore, this assay endpoint can be referred to as a secondary readout, because this assay has produced multiple assay endpoints where this one serves a background control function. To generalize the intended target to other relatable targets, this assay endpoint is annotated to the background measurement intended target family, where the subfamily is internal marker.
# Human liver HepG2 cells are transiently transfected with multiple reporter transcription units (MRTUs) in 6-well plates using FuGene 6 reagent (Roche; 3 ml FuGene/1 mg DNA). The MRTU constructs are regulated by a cis-regulating element (promoter). Each RTU expresses a GAL4-UAS that regulates the transcription of a nearby target reporter gene sequence. A major difference between the CIS and TRANS system is that in CIS activities of endogenous TFs are measured, whereas the TRANS assay evaluates changes in activities of exogenous, chimeric NR-Gal4 proteins. […] At the end of 24 hour incubation, total RNA was isolated using TriZol reagent (Invitrogen). The isolated RNA is then reverse-transcribed using oligo(dT) primer and Mo-MLV reverse transcriptase (Invitrogen) with DNAse I (Ambion) treatment for 30 min. The one-tenth of the produced cDNA was amplified by PCR using Taq DNA polymerase (Invitrogen) and two reporter sequence-specific primers. The PCR products were fluorescently labeled by primer extension with 6-arboxyfluorescein (6-FAM) 5'-labeled reporter sequence-specific primer (2 min at 95 C, 20 s at 68 C and 10 min at 72 C) and these products were digested with 5U of HpaI (New England Biolabs) for 2h at 37 C. The fragments were purified using Qiaquick PCR columns (Qiagen), analyzed on an ABI 3130xL genetic analyzer (Applied Biosystems) with peak positions identified by using a set of X-rhodamine (ROX)-labeled MapMarker1000 molecular weight standards (BioVentures). The raw capillary electrophoresis data was processed using Attagraph software (Attagene).
row,Compound,outcome
1,O=P(Oc1ccccc1)(Oc1ccccc1)Oc1ccccc1,inactive
2,CCCCOCN(C(=O)CCl)c1c(CC)cccc1CC,inactive
3,O=S(=O)(O)C(F)(F)C(F)(F)C(F)(F)C(F)(F)C(F)(F)C(F)(F)F,inactive
4,[Cl][Sn]([c]1ccccc1)([c]1ccccc1)[c]1ccccc1,inactive
5,O=C(O)C(F)(F)C(F)(F)C(F)(F)C(F)(F)C(F)(F)C(F)(F)C(F)(F)F,inactive
